Experimental findings from PubChem BioAssay (Tox21) are described below.

Unmarked numbers belong to inactive results. Inconclusive results are not listed. Active and inactive are the calls of the source. Unless noted, the call rests on the fitted dose curve; in most records, active means well fitted curve in the direction sought with a large enough effect in the repeat runs; inconclusive means weak or mixed curves; inactive means no such curve, though single readings can be large; an effect the other way counts as inactive or inconclusive.

Test [1] can be described thus: qHTS assay to identify small molecule agonists of the hypoxia (HIF-1) signaling pathway - cell viability counter screen (AID 1224844; calls by dose curve; further: nearly all actives have a fitted effect of over 50% in size). Put shortly:
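Same wells as the HIF-1 reporter screen; ME-180 cells carrying HRE-bla, 17 hr treatment at 37C; CellTiter-Glo luminescence read after 30 min at room temperature.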
(In general: qHTS replaces the single test concentration by a dilution series.)

Test [2] in a line: qHTS assay to identify small molecule agonists of H2AX (AID 1224845; active means well fitted activation curve with a large enough effect in the signal ratio in the repeat runs, not every such curve was filed as active; the % refers to the signal ratio). In outline: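 Wild-type CHO-K1 cells plated overnight, then exposed 3 hr at 37C to compounds at 15 concentrations (0.76% DMSO). Lysed, then HTRF anti-pH2AX(S139)-cryptate/anti-H2AX-d2 detection after 24 hr at room temperature; emissions 665 and 620 nm.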
Test [3] in a line: qHTS assay to identify small molecule agonists of the hypoxia (HIF-1) signaling pathway (AID 1224846; active means well fitted activation curve with a large enough effect in the signal ratio in the repeat runs, not every such curve was filed as active; the % refers to the signal ratio). In outline: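 In ME-180 cells bearing an HRE-bla construct, 17 h treatment with DMSO-dissolved compounds at 37C was followed by CCF4-AM loading to quantify reporter induction.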
The nature of test [4]: qHTS assay to identify small molecule agonists of H2AX - cell viability counter screen (AID 1224847; calls by dose curve; further: top concentration of the series differs between compounds; nearly all actives have a fitted effect of over 30% in size). In outline: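 Cells plated first: CHO-K1, 1000 per well in 10% FBS medium, incubated overnight at 37C. Then 15-point compound titration added (final DMSO 0.76%) for 3 hr. Finally CellTiter-Glo added and luminescence read.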
A short description of test [5]: qHTS assay to identify small molecule agonists of the estrogen related receptor (ERR) signaling pathway from Tox21 library (AID 1224849; calls by dose curve; further: nearly all actives have a fitted effect of over 15% in size). The settings on record: ERR reporter cell line, ONE-Glo luciferase, 18 h; at 92.4 µM (top of the series) unless noted. Put shortly: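 Reporter cells (ERR, NTP source) treated with Tox21 10K compounds 18 h, 37 C. Readout: ONE-Glo luminescence, 30 min RT.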

The nature of test [6]: qHTS RealTime-Glo MT Cell Viability Assay in HepG2 cells - 40 hour (AID 1224870). Further: nearly all actives have a fitted effect of over 50% in size. Further: potency means the concentration at half of the fitted maximal effect. Put shortly:
(§1)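 HepG2 cells mixed with RealTime-Glo MT reagents (NanoLuc plus cell-permeant prosubstrate) were seeded at 600 cells/well, incubated 5 h at 37 C/5% CO2, then pinned with compounds in DMSO; nonlytic luminescence tracked viability during 40 h treatment.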

Test [7] can be described thus: A CellTox Green Cytotoxicity Assay to monitor cytotoxicity in HEK293 cells - 40 hour (AID 1224871). Further: nearly all actives have a fitted effect of over 45% in size. Further: potency means the concentration at half of the fitted maximal effect. In outline:
(§2)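 Homogeneous no-lysis format: HEK293 cell suspension mixed with CellTox Green reagent, seeded, incubated 5 h at 37 C/5% CO2, then dosed by pintool with compound in DMSO.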

A short description of test [8]: qHTS RealTime-Glo MT Cell Viability Assay in HepG2 cells - 8 hour (AID 1224873). Further: nearly all actives have a fitted effect of over 55% in size. Put shortly:
as §1

The nature of test [9]: A CellTox Green Cytotoxicity Assay to monitor cytotoxicity in HEK293 cells - 24 hour (AID 1224875). Further: nearly all actives have a fitted effect of over 45% in size. In outline:
as §2

Test [10] is described as follows: A CellTox Green Cytotoxicity Assay to monitor cytotoxicity in HepG2 cells - 16 hour (AID 1224876). Further: nearly all actives have a fitted effect of over 45% in size. Further: potency means the concentration at half of the fitted maximal effect. In outline:
(§3)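 Fluorescent DNA-binding dye, 600 HepG2 cells/well, 5 h preincubation then compound in DMSO; same plates read at 0–40 h, 37 C.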

Test [11] can be described thus: qHTS RealTime-Glo MT Cell Viability Assay in HepG2 cells - 32 hour (AID 1224877). Further: nearly all actives have a fitted effect of over 55% in size. Further: potency means the concentration at half of the fitted maximal effect. In outline:
(§4)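 qHTS, HepG2, 600 cells/well, RealTime-Glo (NanoLuc + prosubstrate) added with cells; 5 h preincubation; DMSO compound addition; 37 C; luminescence at 0/8/16/24/32/40 h.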

The nature of test [12]: A CellTox Green Cytotoxicity Assay to monitor cytotoxicity in HepG2 cells - 40 hour (AID 1224879). Further: nearly all actives have a fitted effect of over 40% in size. Further: potency means the concentration at half of the fitted maximal effect. In outline: as §3
A short description of test [13]: qHTS RealTime-Glo MT Cell Viability Assay in HepG2 cells - 24 hour (AID 1224867). Further: nearly all actives have a fitted effect of over 50% in size. In outline: as §4
A short description of test [14]: qHTS RealTime-Glo MT Cell Viability Assay in HEK293 cells - 32 hour (AID 1224868). Further: nearly all actives have a fitted effect of over 50% in size. Further: potency means the concentration at half of the fitted maximal effect. In outline:
(§5)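 Assay medium contained NanoLuc luciferase plus cell-permeant prosubstrate, added with HEK293 cells at 600 cells/well. After 5 h at 37 C/5% CO2 compounds were added; plates stayed at 37 C for 40 h with serial luminescence reads.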

Test [15] in a line: A CellTox Green Cytotoxicity Assay to monitor cytotoxicity in HEK293 cells - 0 hour (AID 1224869). Further: nearly all actives have a fitted effect of over 50% in size. In outline:
as §2

Test [16] is described as follows: qHTS RealTime-Glo MT Cell Viability Assay in HEK293 cells - 16 hour (AID 1224872). Put shortly: as §5
A short description of test [17]: qHTS RealTime-Glo MT Cell Viability Assay in HEK293 cells - 40 hour (AID 1224874). Further: nearly all actives have a fitted effect of over 50% in size. Further: potency means the concentration at half of the fitted maximal effect. The settings on record: RealTime-Glo luminescence; max response: stronger effect = lower value. In outline: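 Measured as luminescence from the same continuously cultured HEK293 wells at successive time points (0, 8, 16, 24, 32, 40 h) after compound addition. Reagent present from seeding; dosing at 5 h; incubation 37 C.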

In test [18] the target is Thyrotropin receptor (Homo sapiens) (UniProt P16473). Kind of test: qHTS assay to identify small molecule agonists of the thyroid stimulating hormone receptor (TSHR) signaling pathway (AID 1224843; calls by dose curve; further: nearly all actives have a fitted effect of over 45% in size). Put shortly: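 Using 15 concentrations per compound in triplicate, cAMP production was monitored in TSHR-HEK293 cells after 30 min compound incubation at RT; HTRF reagents followed, with fluorescence intensity recorded after 1 h.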
Sequence of Thyrotropin receptor (Homo sapiens) (P16473 whole entry, looked up): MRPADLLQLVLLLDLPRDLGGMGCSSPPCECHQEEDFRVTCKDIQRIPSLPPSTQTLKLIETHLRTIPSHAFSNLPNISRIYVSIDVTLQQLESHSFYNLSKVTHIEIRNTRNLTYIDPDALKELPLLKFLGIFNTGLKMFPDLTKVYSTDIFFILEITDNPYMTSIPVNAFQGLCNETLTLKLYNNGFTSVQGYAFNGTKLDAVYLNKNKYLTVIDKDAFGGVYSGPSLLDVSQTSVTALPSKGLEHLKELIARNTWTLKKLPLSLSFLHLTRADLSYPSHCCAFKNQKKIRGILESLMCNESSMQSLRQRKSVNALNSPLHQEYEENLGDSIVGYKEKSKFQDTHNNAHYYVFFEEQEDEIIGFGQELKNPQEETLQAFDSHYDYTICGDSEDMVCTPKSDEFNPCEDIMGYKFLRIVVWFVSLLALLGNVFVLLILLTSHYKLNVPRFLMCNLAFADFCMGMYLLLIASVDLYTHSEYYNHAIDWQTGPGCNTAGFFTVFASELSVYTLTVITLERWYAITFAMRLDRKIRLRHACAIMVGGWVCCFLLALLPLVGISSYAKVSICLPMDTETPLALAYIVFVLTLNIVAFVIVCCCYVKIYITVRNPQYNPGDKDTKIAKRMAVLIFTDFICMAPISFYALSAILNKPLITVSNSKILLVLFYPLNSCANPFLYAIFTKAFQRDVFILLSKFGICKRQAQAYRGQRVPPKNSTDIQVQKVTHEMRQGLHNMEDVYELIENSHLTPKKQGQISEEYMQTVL

A short description of test [19]: qHTS assay to identify small molecule antagonists of the estrogen related receptor (ERR) signaling pathway from Tox21 library (AID 1224848). Further: nearly all actives have a fitted effect of over 50% in size. Further: potency means the concentration at half of the fitted maximal effect. In outline: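 Tox21 10K compounds in DMSO tested for ERR pathway antagonism in NTP's ERR cell line; 18 h, 37 C exposure; ONE-Glo luminescence.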
A short description of test [20]: A CellTox Green Cytotoxicity Assay to monitor cytotoxicity in HepG2 cells - 24 hour (AID 1224878). Further: nearly all actives have a fitted effect of over 45% in size. Further: potency means the concentration at half of the fitted maximal effect. Put shortly: as §3
On the % scale 0 is the no-effect control and ±100 the full control effect.

For `N#Cc1ccc(CC(=O)c2cccc(C(F)(F)F)c2)cc1`, the Potency entry in test [1], in test [2], in [4], in test [6], in test [7] and in test [9] was “inactive” in each case. In addition, the Potency result in [10], in test [11] and in [12] was “inactive” each time. Further, the result in test [3] and in [8] was inactive. The activity change, positive = activation in test [5] is -29.1%.

In the case of `O=C(O)c1ccc2cc(O)ccc2c1`, the Potency result in test [1], in test [2], in test [4], in test [14], in test [15] and in test [6] was “inactive” throughout. In addition, the Potency result in [16], in [9], in [10], in test [11] and in test [12] was “inactive” in each case. Further, the call in test [3], in test [13] and in [8] was inactive. Besides, the max response in test [17] was -17.3%.

For the compound `CC(C)C[C@H](NC(=O)[C@H](Cc1ccccc1)NC(=O)c1cnccn1)B(O)O`, the Potency result in [18], in test [15] and in test [9] was “inactive” throughout. Moreover, the compound was classed as inactive in [3] and in test [8]. Also, the Potency was 23.7 nM (active) in test [19]; 37.9 nM (active) in [14]; 21.3 nM (active) in [6]; 37.9 nM (active) in test [7]; 23.9 nM (active) in [17]; 13400 nM (active) in [10]. Also, the Potency in [11] is 30.1 nM (active); in test [20], 95.2 nM (active); in [12], 15.1 nM (active). Also, in test [5], the activity change, positive = activation was -63.1% [at 42.5 µM].

In the case of `CC(=O)c1cccnc1`, the Potency result in [1], in test [2], in test [4], in [19], in test [14] and in test [15] was “inactive” throughout. For the same compound, the Potency result in test [6], in [7], in [16], in test [9], in test [10] and in test [11] was “inactive” throughout. In addition, the Potency entry in [20] and in test [12] was “inactive” each time. The result in [3], in test [13] and in [8] was inactive. The activity change, positive = activation in test [5] was 4.95%. Further, the max response in test [17] was -6.53%.

Regarding `COC(=O)C(C)(C)C`, the Potency entry in [18], in [4], in test [19], in test [15], in test [7] and in test [9] was “inactive” each time. The Potency result in [10], in [11] and in [12] was “inactive” throughout. Besides, the result in test [3], in [13] and in [8] was inactive. The activity change, positive = activation in test [5] was -7.89%. For the same compound, the max response in [17] is -22.6%.

For the compound `CO[C@@H]1[C@@H](O[C@@H]2O[C@H](C)[C@@H](O[C@H]3C[C@@](C)(O)[C@@H](O)[C@H](C)O3)[C@H](N(C)C)[C@H]2O)[C@@H](CC=O)C[C@@H](C)[C@@H](O[C@@H]2CC[C@H](N(C)C)[C@@H](C)O2)/C=C/C=C/C[C@@H](C)OC(=O)C[C@H]1OC(C)=O`, the Potency result in test [1], in [2], in test [4], in test [14], in [15] and in [6] was “inactive” each time. The Potency entry in test [7], in test [16], in [9], in test [10], in test [11] and in test [20] was “inactive” in each case. Moreover, the Potency result in test [12] was “inactive”. In addition, the result in [3], in test [13] and in [8] was inactive. For the same compound, in [17], the max response was 1.04%.

Turning to `CCC(C)C1N=C(C)C(C)S1` (configuration not stated), the Potency entry in [18], in test [4], in [19], in test [14], in [15] and in test [6] was “inactive” each time. Also, the Potency result in test [7], in test [16], in test [9], in test [10], in test [11] and in test [20] was “inactive” each time. In addition, in test [12], the Potency entry is “inactive”. Also, the call in [3], in [13] and in test [8] was inactive. In test [5], the activity change, positive = activation was -2.96%. The max response in test [17] was 6.11%.

`CC(=O)CC/C=C(\C)CC/C=C(\C)CC/C=C(\C)CCC=C(C)C`: the Potency result in [1], in test [2], in test [4], in test [14], in test [15] and in test [6] was “inactive” each time. Also, the Potency result in test [7], in test [16], in test [9], in test [10], in [11] and in [20] was “inactive” throughout. Besides, the Potency result in test [12] was “inactive”. Also, the outcome in [3], in [13] and in [8] was inactive. The max response in test [17] was 4.5%.
